BAZ2B inh: inhibitors of human BAZ2B bromodomain; Q9UIF8; AID 504333; Potency, µM (series often up to 114 µM), actives largely listed as inhibitors; 360,000 compounds, 4.4% hits; AlphaScreen BAZ2B-H3K14Ac peptide displacement; further: nearly all actives have a fitted effect of over 60% in size
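Compounds, titrated to a top concentration of 110 uM, were incubated 30 min at room temperature with preformed BAZ2B/acetyl-K14 H3 peptide complex (50 nM each). Proximity signal was measured by AlphaScreen after 20 min with beads.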
G9a inh: G9a (human) methyltransferase inhibition. Q96KQ7. G9a H3K9 monomethylation, AlphaScreen, 2 h. Potency, µM (doses to about 102 µM), actives largely listed as inhibitors. 350,000 compounds, 8.8% hits. AID 504332; further: nearly all actives have a fitted effect of over 75% in size
Target sequence (Q96KQ7 913-1193 limits assumed): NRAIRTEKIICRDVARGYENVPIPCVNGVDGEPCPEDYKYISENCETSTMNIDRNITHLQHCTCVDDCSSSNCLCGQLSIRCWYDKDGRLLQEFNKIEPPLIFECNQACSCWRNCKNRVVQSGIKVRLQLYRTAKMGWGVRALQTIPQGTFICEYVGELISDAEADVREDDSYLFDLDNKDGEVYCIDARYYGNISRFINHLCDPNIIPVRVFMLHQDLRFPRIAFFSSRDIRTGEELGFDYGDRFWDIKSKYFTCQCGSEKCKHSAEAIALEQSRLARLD
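Compounds were preincubated with 20 nM G9a for 15 min, after which biotinylated H3K9 peptide (500 nM) and SAM (20 uM) started a 2 h room-temperature reaction. Monomethylated product was quantified by antibody-based AlphaScreen chemiluminescence.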
L3MBTL1 block: L3MBTL1 (human) inhibition | Potency, µM (highest dose often 57.1 µM), actives largely listed as inhibitors | AlphaScreen L3MBTL1–H3K9me1 peptide binding | 230,000 compounds, 0.66% hits; further: nearly all actives have a fitted effect of over 60% in size
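First, the protein-peptide complex forms for 30 min at room temperature (L3MBTL1 50 nM, biotinylated H3K9me1 peptide 75 nM). Next, compounds are pin-transferred and incubated 30 min. Finally, AlphaScreen beads are added and read after 30 min.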
JMJD2A Tudor: inhibitors of human JMJD2A Tudor domain; O75164; AlphaScreen JMJD2A-Tudor / H3K4me3 peptide binding; Potency, µM (top dose mostly 114 µM), usual class: inhibitors; 390,000 compounds, 4.4% hits; further: nearly all actives have a fitted effect of over 50% in size
HP1b chromo inh: blocks HP1-beta chromodomain binding to methylated histone tails; AlphaScreen HP1-beta / biotin-H3K9me3 peptide binding; Potency, µM (top dose mostly 114 µM), most hits filed as inhibitors; 390,000 compounds, 0.56% hits; P83916; further: nearly all actives have a fitted effect of over 70% in size
Target sequence (P83916 whole entry, looked up): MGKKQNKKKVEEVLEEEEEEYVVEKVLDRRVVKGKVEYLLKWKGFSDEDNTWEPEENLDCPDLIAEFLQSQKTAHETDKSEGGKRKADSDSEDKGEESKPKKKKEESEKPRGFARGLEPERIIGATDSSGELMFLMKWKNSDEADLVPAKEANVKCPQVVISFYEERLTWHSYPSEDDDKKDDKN
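AlphaScreen: HP1-beta (50 nM) preformed 30 min with biotin-H3(1-18)K9me3 peptide (50 nM) in PBS pH 7.4, 0.01% Tween-20. Compound added for 30 min at RT, then streptavidin donor/nickel chelate acceptor beads (10 ug/mL) for 30 min.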
Large screens that a line does not name were inactive. Shown are actives, neighbours in structure and some others; about 11% of the full set was active somewhere. The call rests on the fitted dose curve; in most records, active means well fitted inhibition curve with a large enough effect; inconclusive means small, poorly fitted or top-dose-only effect; inactive means no such curve, though single readings can be large or run the other way.

N#Cc1c(N)sc2c1CCCCCC2	BAZ2B inh inconclusive, G9a inh 18µM, JMJD2A Tudor inconclusive, HP1b chromo inh inconclusive
COc1ccc(NCc2ccc(OC)c(Cn3ccnc3)c2)c(OC)c1	BAZ2B inh 50µM, G9a inh 11µM, JMJD2A Tudor 40µM, HP1b chromo inh inconclusive (no result: L3MBTL1 block)
COc1ccccc1N1C(=O)c2ccccc2C1=O	none (no result: BAZ2B inh, G9a inh, L3MBTL1 block, HP1b chromo inh)
Cn1cc(Cl)c(-c2n[nH]c(=S)n2-c2ccc(F)cc2)n1	G9a inh 7.9µM, JMJD2A Tudor inconclusive
O=S(=O)(c1ccc(F)cc1)N1CCN(c2nc(-c3cccc(Br)c3)nc3ccccc23)CC1	none (no result: BAZ2B inh, G9a inh, L3MBTL1 block)
CCCNC(=S)N1CCN(C)CC1	BAZ2B inh 40µM, G9a inh 10µM, JMJD2A Tudor 8.9µM, HP1b chromo inh inconclusive
O=[N+]([O-])c1ccc(/C=C/C2=NN(c3ccccc3)C(c3ccco3)C2)cc1 (stereo unspecified)	BAZ2B inh 50µM, G9a inh 22µM, JMJD2A Tudor inconclusive
COc1cccc2cc(-c3nc(Nc4cccc(C)c4C)sc3C)c(=O)oc12	none (no result: L3MBTL1 block)
Cc1cc(C)n(-c2nnc(Nc3ccc(C(C)C)cc3)c3ccccc23)n1	none (no result: L3MBTL1 block)
O=C(O)CCN1C(=O)C2C3CC(C2C1=O)C1C(c2ccccc2)c2sc(=O)[nH]c2SC31 (stereo unspecified)	none (no result: BAZ2B inh, L3MBTL1 block)
CCOc1cc(CNCCSc2nnnn2C)ccc1OCc1ccc(Cl)cc1Cl	G9a inh inconclusive (no result: L3MBTL1 block)
COCC(C)NCc1cccc2ccccc12 (stereo unspecified)	G9a inh 32µM, JMJD2A Tudor 32µM
Cc1cccc(Nc2sc(C(=O)c3ccc(Cl)cc3)c(N)c2C(N)=O)c1	BAZ2B inh inconclusive (no result: L3MBTL1 block)
COc1ccc(N(C(=O)c2ccc(C(C)(C)C)cc2)S(=O)(=O)c2ccc(Cl)cc2)cc1	none (no result: L3MBTL1 block)
CC1CCN(C(=O)Cn2cc(SCc3ccccc3)c3ccccc32)CC1	none (no result: L3MBTL1 block)
CSc1ccccc1NC(=O)c1ccc(N2CC3CC(C2)c2cccc(=O)n2C3)c(NC(=O)c2cccnc2)c1 (stereo unspecified)	G9a inh 71µM (no result: L3MBTL1 block)
CCN(CC)c1ccc(/C=N/NC(=O)CNC(=O)C2COc3ccccc3O2)c(O)c1 (stereo unspecified)	G9a inh 17.8µM, JMJD2A Tudor 50.1µM (no result: L3MBTL1 block)
COc1ccc(CCC(C(O)C(F)(F)F)S(=O)c2ccccc2)cc1 (stereo unspecified)	G9a inh inconclusive, JMJD2A Tudor 40µM
Cc1ccc(N2CC(O)(c3cccs3)[N+]3=C2CCCC3)cc1 (stereo unspecified)	none
CCC(N)(C(=O)O)c1ccc(C(=O)O)cc1 (stereo unspecified)	none (no result: BAZ2B inh, L3MBTL1 block, JMJD2A Tudor, HP1b chromo inh)
O=C(c1cc2n(n1)C(C(F)(F)F)CC(c1ccco1)N2)N1CCc2ccccc2C1 (stereo unspecified)	BAZ2B inh inconclusive, G9a inh inconclusive
COc1ccc(NC(=O)c2ccc(-c3ccc(C)c4ccccc34)o2)cc1	G9a inh 39.8µM
CCN1CCN(c2ccc(S(=O)(=O)N3CCCCC3)cc2NC(=O)/C=C/c2ccc(F)cc2)CC1	G9a inh 1.26µM
COc1ccc(N2CCN(C(=O)CN(c3ccc(OC)cc3)S(=O)(=O)c3ccccc3)CC2)cc1	BAZ2B inh inconclusive, G9a inh 40µM, JMJD2A Tudor inconclusive (no result: L3MBTL1 block)
COCc1c(C(=O)N2CCN(S(=O)(=O)c3ccccc3Cl)CC2)oc2ccccc12	none
COc1ccc(/C=C/c2nc(C#N)c(N3CCC(C(N)=O)CC3)o2)cc1OC	none (no result: L3MBTL1 block)
COc1cc(NC(=O)C2Cc3ccccc3N2C(=O)c2ccccc2)cc(OC)c1 (stereo unspecified)	none (no result: L3MBTL1 block)
Cc1cc(/C([O-])=C(/C(=S)Nc2ccc(F)cc2)[n+]2ccccc2)c(C)n1-c1ccc(F)cc1	BAZ2B inh 45µM, G9a inh inconclusive, JMJD2A Tudor 50µM (no result: HP1b chromo inh)
CCOCCc1nn2c(=O)cc(COC(=O)c3ccc(NC(=O)C(C)(C)C)cc3)nc2s1	none (no result: L3MBTL1 block)
O=C(c1ccc(-c2ccccc2)cc1)C1CCCN(Cc2ccncc2)C1 (stereo unspecified)	JMJD2A Tudor inconclusive (no result: G9a inh)
CCCCSCCCNC(=O)c1cn(C)c2ccc(S(=O)(=O)N3CCCCC3)cc2c1=O	none (no result: BAZ2B inh, L3MBTL1 block)
c1ccc2sc(NC3=NCN(CC4CCCO4)CN3)nc2c1 (stereo unspecified)	none
CCN1C(=O)c2ccccc2Sc2ccc(C(=O)NCCCN3CCCCC3)cc21	G9a inh inconclusive (no result: L3MBTL1 block)
COc1ccc(-c2cc(=O)oc3c(O)c(O)ccc23)cc1	BAZ2B inh inconclusive, G9a inh 8.91µM, JMJD2A Tudor inconclusive (no result: L3MBTL1 block)
Cc1cc(=O)[nH]c(N/N=C/c2ccccc2Cl)n1	G9a inh 39.8µM, JMJD2A Tudor 79.4µM (no result: L3MBTL1 block)
O=C(O)Cn1c(-c2ccccc2)nc2ccccc21	G9a inh 40µM
CCOc1ccc(-n2nc(CO)c(C(=O)NCc3cccc(OC)c3)n2)cc1	none (no result: L3MBTL1 block)
CCOC(=O)C1CCN(S(=O)(=O)c2ccc(OCC)cc2)CC1	none (no result: L3MBTL1 block)
COc1ccccc1N1CCN(CCN(C(=O)c2ccc(I)cc2)c2ccccn2)CC1	G9a inh 21µM (no result: BAZ2B inh, L3MBTL1 block, JMJD2A Tudor, HP1b chromo inh)
COc1ccc(S(=O)(=O)N2CCN(CC(O)COc3ccc(CC#N)cc3)CC2)cc1OC (stereo unspecified)	none (no result: L3MBTL1 block)
CN1C=CC=C/C1=C1\SC(=S)N(CC(=O)O)C1=O	BAZ2B inh 50µM, G9a inh 20µM
Cc1nnsc1C(=O)Oc1ccccc1Cl	G9a inh inconclusive (no result: L3MBTL1 block)
COCCCNC1=C(Cl)C(=O)c2ccccc2C1=O	BAZ2B inh 35µM, G9a inh 40µM, JMJD2A Tudor inconclusive, HP1b chromo inh inconclusive
O=C(Nc1cc(Cl)ccc1Cl)c1ccco1	none
Nc1ccc(-c2nc3ccc(N)cc3[nH]2)cc1	BAZ2B inh inconclusive, JMJD2A Tudor 56µM, HP1b chromo inh inconclusive
CCCn1c(-c2ccncc2)n[nH]c1=S	G9a inh inconclusive, JMJD2A Tudor 7.94µM
COc1ccc(Cn2c(C(=O)O)c(CNCc3ccccc3F)c3ccc(OC)cc32)cc1	BAZ2B inh inconclusive (no result: L3MBTL1 block)

High-throughput results deposited in PubChem by National Center for Advancing Translational Sciences (NCATS).
